Only a selection was taken, and hits are over-represented in it overall.
RBX1-CUL1 inh – inhibitors of human ROC1-CUL1 ubiquitin ligase activity; E3 ubiquitin-protein ligase RBX1 (Homo sapiens) + Cullin-1 (Homo sapiens), P62877+Q13616; in vitro K48 di-Ub FRET, acceptor:donor ratio, 45 min; inhibition, % at 10 µM; 140,000 compounds, 0.6% hits; AID 1347404, 2020; in the data active means inhibition above about 25%
Target sequence (P62877 whole entry, looked up): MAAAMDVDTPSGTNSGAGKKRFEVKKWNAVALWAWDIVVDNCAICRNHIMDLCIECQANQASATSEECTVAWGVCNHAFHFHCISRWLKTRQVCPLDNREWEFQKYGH
Target sequence (Q13616 whole entry, looked up): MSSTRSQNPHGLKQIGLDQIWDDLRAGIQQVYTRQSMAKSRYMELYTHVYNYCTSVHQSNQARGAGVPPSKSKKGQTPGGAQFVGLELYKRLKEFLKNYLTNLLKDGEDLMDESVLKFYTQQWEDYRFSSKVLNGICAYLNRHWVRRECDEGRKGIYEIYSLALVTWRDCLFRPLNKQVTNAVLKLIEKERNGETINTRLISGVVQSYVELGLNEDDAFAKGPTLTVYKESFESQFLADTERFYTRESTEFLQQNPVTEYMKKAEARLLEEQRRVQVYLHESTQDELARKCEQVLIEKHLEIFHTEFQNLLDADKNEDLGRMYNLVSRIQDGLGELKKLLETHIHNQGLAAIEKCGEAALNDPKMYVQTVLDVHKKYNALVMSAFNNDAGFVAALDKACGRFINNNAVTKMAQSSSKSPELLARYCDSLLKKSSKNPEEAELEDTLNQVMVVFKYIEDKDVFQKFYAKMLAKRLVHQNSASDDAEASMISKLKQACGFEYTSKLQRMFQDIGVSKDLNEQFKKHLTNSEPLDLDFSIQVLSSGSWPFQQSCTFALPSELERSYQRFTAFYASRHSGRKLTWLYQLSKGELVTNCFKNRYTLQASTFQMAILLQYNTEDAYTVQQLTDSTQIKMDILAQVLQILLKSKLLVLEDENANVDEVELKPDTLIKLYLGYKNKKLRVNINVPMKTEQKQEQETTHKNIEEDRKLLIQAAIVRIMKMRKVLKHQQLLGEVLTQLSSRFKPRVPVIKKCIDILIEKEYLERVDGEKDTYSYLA
An asterisk follows results filed as active.

SMILES	RBX1-CUL1 inh
CC(C)(C)c1ccc(S(=O)(=O)c2cnc(SCC(=O)Nc3ccc(F)c(Cl)c3)[nH]c2=O)cc1	-5
COC(OC)C(=O)c1ccccc1NC(C)=O	-10
COC(=O)c1cccc(-c2ccc(/C=C3\C(=O)N(c4cccc(C(=O)O)c4)N=C3C(F)(F)F)o2)c1	95*
NN1C(=O)/C(=C/c2ccc(-c3cccc(Cl)c3)o2)SC1=S	1
CCCCOC(=O)C1C2C=CC3(CN(c4ccc(OC)cc4)C(=O)C13)O2 (configuration not stated)	6
C=C(C)CSc1nc2sc3c(c2c(=O)n1-c1ccccc1)CCCCC3	6
CC(=O)c1cccc(N2C(=O)C3C(c4ccccc4)C=CC(c4ccccc4)C3C2=O)c1 (configuration not stated)	7
CCCCn1c(CN2CCC(COC)C2)cnc1S(=O)(=O)CC1CCC1 (configuration not stated)	5
CCc1c(OC(C)=O)c2ccccc2n(C)c1=O	8
COc1ccc(Br)cc1/C=C1/C(=O)NN(c2cccc(Cl)c2)C1=O	89*
Cc1nn(C)c(C)c1CN(C)C(=O)c1cc2nc(-c3ccc4c(c3)OCO4)cc(C(F)(F)F)n2n1	8
O=C1/C(=C\c2ccco2)SC(=S)N1c1cccc(O)c1	9
O=C1NN(c2ccccc2)C(=O)/C1=C/c1cccc(OCc2ccc(Cl)c(Cl)c2)c1	7
CC(C)(C)NC(=O)c1ccc2c(c1)C(=O)N(C1CCCCC1)C2=O	0
Cc1[nH]n(-c2ccccc2)c(=O)c1CCc1ccccc1	-4
COc1ccc2c(c1)C=C1C(=CC(=O)CC1(C)C)O2	111*
CCn1c(=O)c2c(nc3n(CCOC)c(C)cn23)n(C)c1=O	6
Cc1ccc(-c2nn(CC(=O)Nc3cccc(C(F)(F)F)c3)c(=O)c3ccccc23)cc1	5
Cc1cccc(C(=O)OCc2ccccc2)c1	14
COc1cc([N+](=O)[O-])ccc1N=CC1C(=O)N(c2c(Cl)cc(Cl)cc2Cl)N=C1C (configuration not stated)	-3
COc1cc(/C=C2\SC(=S)N(/N=C/c3cc(OC)c(O)cc3Cl)C2=O)c(Cl)cc1O	46*
O=C1C2C(c3ccc(F)c(Cl)c3)OC3(C(=O)c4ccccc4C3=O)C2C(=O)N1c1ccc(Br)cc1 (configuration not stated)	93*
O=C(CN1C(=O)S/C(=C\c2ccco2)C1=O)c1ccc(Br)cc1	-1
COc1cccc2c3c(c[n+](C)c12)sc1ccc(F)cc13	8
CC1(C)OC2OC(C(O)c3cc(O)c4c(c3O)C(=O)c3ccccc3C4=O)C(C)(O)C2O1 (configuration not stated)	65*
SMILES	RBX1-CUL1 inh
CCOc1ccc(-c2cn3c(n2)sc2cc(C(=O)NCCCN4CCCCCC4)ccc23)cc1	42*
COc1ccccc1-c1nc(CN(C)C(C)c2cccs2)c(C)o1 (configuration not stated)	4
CN1C(=O)/C(=C/c2cccn2C(C)(C)C)C(=O)NC1=S	87*
Nc1ccccc1C(=O)Nc1cccc(Cl)c1	10
COc1cccc(/C=C/C(=O)c2ccccc2)c1	0
CS(=O)(=O)C(C(=O)c1ccccc1)C(=O)c1ccccc1	-5
CSc1nc(-c2ccc(Cl)cc2)c(C#N)c(=O)[nH]1	9
CN=C1CC=CC=C(C(=O)/C=C/c2ccccc2)C1=O	84*
CC1=NN(c2ccccc2)C(=O)/C1=C\C1=Nc2ccccc2C1	11
COc1ccc(C2c3[nH]c4ccccc4c3CCN2Cc2ncc[nH]2)c(C)c1C (configuration not stated)	5
CCN(CC)C(=O)CSc1nnnn1-c1c(C)cccc1C	6
CCC(C)C(=O)Nc1nc2c(s1)CCCC2 (configuration not stated)	-5
CCOC(=O)c1c(NC(=O)Cc2ccc([N+](=O)[O-])cc2)sc(C)c1-c1ccc(F)cc1	4
CCCCn1c(=O)c2c(nc3n(CCOC)c(C)cn23)n(C)c1=O	-9
Cc1ccc(-c2ccccc2)n1-c1cccc(C(=O)O)c1	-4
O=C1NC(=Nc2ccccc2Cl)S/C1=C\c1ccc(-c2ccc(Cl)cc2)o1	-8
O=C(CSc1nnc(Cc2ccccc2)o1)Nc1cccc(Cl)c1	0
O=C1CCCN1CCC(=O)N1CCC2(CCCN(Cc3ccc(F)cc3)C2)C1 (configuration not stated)	6
CCCCCCN1C(=O)C2=C(c3cc(O)cc(O)c3)N(CCCCCC)C(=O)C2=C1c1cc(O)cc(O)c1	46*
O=C(NCc1ccccc1Cl)c1cnc2sc(N3CCOCC3)nn2c1=O	9
N#C/C(=C\c1ccc([N+](=O)[O-])o1)c1nc(-c2ccc(F)cc2)cs1	-14
CCCCC1CCC(CCc2ccc(-c3ccccc3)c(F)c2)CC1 (configuration not stated)	11
CCOC(=O)c1cccc(NC(=O)Cc2cccs2)c1	4
Cc1cccc2c(C(=O)O)cc(-c3ccccc3O)nc12	29*
c1cnc2c(c1)C1OC(S2)c2cccnc2S1	-6
SMILES	RBX1-CUL1 inh
Cc1cc(C=C2C(=O)NC(=S)NC2=O)c(C)n1-c1sc2c(c1C(=O)Nc1ccccc1)CCCC2	-2
CC(C)n1cc(/C=C2/SC(=O)N(CC(=O)N3CCOCC3)C2=O)c2ccccc21	-1
CCOc1ccc(/C=C2\SC(=Nc3ccc(F)cc3)NC2=O)cc1OC	5
CCc1cc2c(cc1OC(C)=O)C(=O)c1ccccc1C2=O	10
CC(=O)Oc1ccc2occ(C(=O)c3ccccc3)c2c1	-10
CC(=O)OC1CCC2(C)C(CCC3(C)C2CCC2C4C5(CCC23C)CCC4(C(C)(O)CO)OC5=O)C1(C)C (configuration not stated)	-7
O=C1NN(c2cccc(Cl)c2)C(=O)/C1=C/c1ccc(Br)cc1	60*
Cc1ccc(C)c(-c2[nH]c3c(c2-c2c(-n4cccc4)n(C)c(=O)n(C)c2=O)c(=O)n(C)c(=O)n3C)c1	9
CCC1=C(C#N)C(=S)N=C2CCCC21 (configuration not stated)	-2
O=[N+]([O-])c1ccccc1N/N=C/c1ccccc1Cl	6
O=C1SC(SCc2ccccc2Cl)=N/C1=C\c1ccco1	-5
COCCNc1nc(CN2CCCCC2C(=O)OC)nc2c(C)cccc12 (configuration not stated)	4
O=C(O)/C=C/c1cc(Br)ccc1OCc1ccc(F)cc1	6
COc1cc(C2c3ccc4ccccc4c3N=C3CC(C)(C)CC(=O)C32)cc(Br)c1O (configuration not stated)	4
CCCCCCOc1ccc(/C(CCCCC/C(=N\O)c2ccc(OCCCCCC)cc2)=N\O)cc1	-3
COc1ccc(Cl)cc1NS(=O)(=O)c1ccc([N+](=O)[O-])cc1	-5
COc1ccc(-c2cc(C(F)(F)F)n3nc(C(=O)NCc4ccco4)c(Br)c3n2)cc1	29*
O=C(O)c1ccc(Nc2nc(Cl)nc(Cl)n2)cc1-c1c2ccc(=O)cc-2oc2cc(O)ccc12	106*
Cc1c(Cl)ccc(S(=O)(=O)n2cccn2)c1Cl	-10
CC1(C)CC(=O)C2C(=NC(SCc3ccccc3)=C(C#N)C2c2ccc(Cl)cc2)C1 (configuration not stated)	1
CC(C)(C)c1cc(=O)n(-c2ccccc2)[nH]1	73*
Cc1nc(N2CCN(C)CC2)[nH]c(=O)c1CCC(C)C	3
CC(C)(C)OC(=O)N1CCC(c2c(C(=O)Nc3ccc4c(c3)OCO4)cnn2-c2ccc(F)cc2F)CC1	-2
CN=C1CC=CC=C(C(=O)/C=C/c2ccc(C(F)(F)F)cc2)C1=O	-1
COc1cc(Br)cc(/C=C2/C(=O)NC(=O)N(c3cc(C)cc(C)c3)C2=O)c1O	5
CC1=NN(c2ccc(F)cc2)C(=O)/C1=C/c1ccc2c(c1)n(C)c(=O)n2C	0
